# In the library only some 2.8% were active in any assay of this set; here they are far more common.
# PI5P4Ka inh: PI5P4K alpha (human) kinase inhibition | 330,000 compounds, 1.2% hits | P48426 | max response, % | PI5P4Kalpha enzyme, ADP-Glo luminescence, 60 min; stronger effect = lower value; active means max response of -50% or lower; inconclusive means between -30% and -50%; inactive means -30% or higher; further: value at the top dose of about 77 µM; on the % scale 0 is the no-effect control and ±100 the full control effect
# Target sequence (P48426 whole entry, looked up): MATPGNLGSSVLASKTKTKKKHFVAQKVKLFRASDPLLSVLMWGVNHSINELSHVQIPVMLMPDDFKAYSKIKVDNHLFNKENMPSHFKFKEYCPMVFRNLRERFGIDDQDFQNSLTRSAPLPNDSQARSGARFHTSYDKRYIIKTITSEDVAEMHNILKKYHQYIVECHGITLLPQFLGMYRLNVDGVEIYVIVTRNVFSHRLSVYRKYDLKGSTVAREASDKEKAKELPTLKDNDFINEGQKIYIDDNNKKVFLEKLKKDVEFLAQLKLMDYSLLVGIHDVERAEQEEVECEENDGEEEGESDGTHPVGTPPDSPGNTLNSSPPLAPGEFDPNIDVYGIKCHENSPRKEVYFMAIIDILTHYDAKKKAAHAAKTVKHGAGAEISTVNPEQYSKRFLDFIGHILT
#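 ADP-Glo luminescence end-point after a 60 min room-temperature kinase reaction. PI5P4Kalpha and substrate in HEPES pH 7.4 buffer with EGTA, 0.1% CHAPS and 5% DMSO; ATP at 5 microM final.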
# POLK inh: DNA polymerase kappa (human) inhibition; Q9UBT6; purified Pol kappa, fluorescent DNA synthesis assay, 10 min; Potency, µM (series often up to 107 µM), inactives show top-dose activity, negative = inhibition, hits mostly inhibitors; 400,000 compounds, 0.53% hits; AID 588579; further: potency means the concentration at half of the fitted maximal effect; on the % scale 0 is the no-effect control and ±100 the full control effect
#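 First, compounds were pin-transferred onto 10 nM Pol kappa. After 15 min at room temperature, substrate was added to 50 nM final. Fluorescence was then measured kinetically at 0 and 10 min.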
# WRN helicase inh: blocks human WRN helicase. WRN helicase unwinding, fluorescent forked duplex, kinetic. Potency, µM (highest dose often 114 µM), for the others: at the highest dose activity change, negative = inhibition, actives largely listed as inhibitors. 360,000 compounds, 0.46% hits. Q14191; further: potency means the concentration at half of the fitted maximal effect; on the % scale 0 is the no-effect control and ±100 the full control effect; nearly all actives have a fitted effect of over 55% in size
#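 Primary qHTS, 1536-well format. 20 nM WRN + compound, 15 min RT; start with 100 nM forked fluorophore/quencher duplex, 2 mM ATP (final); kinetic read ex 525/em 598 nm.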
# Pol beta inh: DNA polymerase beta (human) inhibition. Pol beta primer extension/strand displacement, fluorescence kinetic. 340,000 compounds, 1.3% hits. Potency, µM (titrated, usually from 114 µM), for inactives: at the highest dose activity change, negative = inhibition, actives largely listed as inhibitors; further: potency means the concentration at half of the fitted maximal effect; on the % scale 0 is the no-effect control and ±100 the full control effect
#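 10 nM enzyme + cpd, 15 min RT; start with substrate 50 nM final; read 0 min and after 10 min RT. Corrected, normalized data; 4-parameter Hill curve fit.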
# Pol eta inh: inhibitors of human DNA polymerase eta. AID 588591. Potency, µM (highest dose often 114 µM), for the others: top-dose activity change, negative = inhibition, most hits filed as inhibitors. recombinant Pol eta, fluorescent DNA replication assay. 390,000 compounds, 1.2% hits; further: potency means the concentration at half of the fitted maximal effect; on the % scale 0 is the no-effect control and ±100 the full control effect
#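 Pol eta at 10 nM preincubated with compounds 15 min at room temperature; reaction started with fluorescent substrate (50 nM final) and read kinetically at 0 and 10 min.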
# Pol iota inh: blocks human DNA polymerase iota activity | Q9UNA4 | Pol iota fluorescent replication assay, 10 min | Potency, µM (titrated, usually from 115 µM), without a hit: at the top dose activity, negative = inhibition, most hits filed as inhibitors | 390,000 compounds, 1% hits | AID 588590; further: potency means the concentration at half of the fitted maximal effect
#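 Fluorescent replication assay read twice, at 0 min and 10 min after adding 50 nM (final) substrate. Enzyme (10 nM) and compounds were first incubated 15 min at room temperature; enzyme-free buffer wells were negative controls.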
# * = called active by the depositor; ? = inconclusive; . = no result shown; ! = a repeat was not active; [ ] = another dose, or the depositor's remark. Unless noted, the call rests on the fitted dose curve; in most records, active means well fitted curve in the direction sought with a large enough effect; inconclusive means small, poorly fitted or top-dose-only effect, or another doubt; inactive means no such curve, though single readings can be large; an effect the other way counts as inactive or inconclusive.
SMILES,PI5P4Ka inh,POLK inh,WRN helicase inh,Pol beta inh,Pol eta inh,Pol iota inh
CCOc1ccc(-n2c(C)cc(/C=C3/C(=N)N4C(=NC3=O)SN=C4S(C)(=O)=O)c2C)cc1,-64*,-18%,-13%,?,40µM*,7%
CN(Cc1cnc2nc(N)nc(N)c2n1)c1ccc(C(=O)N[C@@H](CCC(=O)O)C(=O)O)cc1,-68*!,?,-11%,40µM*,32µM*!,32µM*!
O=C(CN1C(=O)C(=O)N(Cc2ccco2)C1=O)NC1CCCCC1,0,?,-8%[11.6 µM],-15%,32µM*,?
CCOc1ccccc1N1CC(C(=O)N(CC)C2CCS(=O)(=O)C2)CC1=O (stereo unspecified),-17,-20%,-1%[11.6 µM],.,50µM*,?
O=C1C(O)=C(O)C(=O)C(O)=C1O,.,8.9µM*,.,.,.,.
Cc1cc2nc(-c3ccc(SCC(=O)Nc4ccc(S(=O)(=O)NC5CC5)cc4)nc3)[nH]c2cc1C,-15,-6%,1%,?,?,?
O=C(O)c1ccc2c3n(nc2c1)-c1ccc(Cl)cc1CO3,?,32µM*,-17%,20µM*,4%,16µM*
COc1cc(Br)c(/C=C(\C#N)c2nc3ccccc3[nH]2)cc1OC,.,-4%,.,2%,-21%,34%
CC(C)CS(=O)(=O)c1oc(-c2ccc(F)cc2)nc1S(=O)(=O)c1ccccc1,.,-5%,.,19%,-9%,?
NS(=O)(=O)c1ccc(CCNC(=O)C(=O)c2cn(CC(=O)N3CCCC3)c3ccccc23)cc1,-2,-7%,3%,49%,-14%,27%
O=C(O)c1cc(-c2ccco2)nc2ccc(Br)cc12,-87*!,7.1µM*!,10µM*!,3.2µM*!,2.5µM*!,2.8µM*!
Cc1ccc(Cn2c(C3CCCN3c3nc(-c4cc(Cl)c(N)c(Cl)c4)cs3)nc3cc(C(=O)NCCCO)ccc32)cc1 (stereo unspecified),1,-11%,-8%,.,-12%,45µM*
CCOc1cccc(C(=O)NC(=S)Nc2ccc(Cl)cc2C(=O)O)c1,-60*,-14%,-19%,23%,-10%,69%
O=C(c1ccccc1)c1ccc2nc(N3CCN(c4ccccc4)CC3)c3nncn3c2c1,.,0%,.,-10%,-16%,21%
NC(=S)Nc1cccc(-c2n[nH]c(=S)o2)c1,-25,-5%,-10%,1%,-3%,-14%
O=c1c(=O)n(-c2cccc(Cl)c2)ccn1Cc1cccc(F)c1,.,-25%,.,32µM*,-13%,9%
O=C1c2ccc(Oc3ccc([N+](=O)[O-])cc3)cc2C(=O)N1CCO,13,-3%,6%,34%,-18%,174%
S=C(Nc1ccc(N2CCOCC2)cc1)Nc1ccc2nc(-c3ccco3)c(-c3ccco3)nc2c1,-78*,?,-35%[11.6 µM],2%,?,2µM*
CCN(CC)CCN(C(=O)c1ccco1)c1nc2cc(C)cc(C)c2s1,.,-21%,.,56µM*,-4%,-24%
COCCNC(=O)CN1C(=O)COc2ccc(S(=O)(=O)N3CCCC3)cc21,.,-10%,.,5%,-10%,10%
CCOC(=O)/C=C/C(=O)Nc1cccc([N+](=O)[O-])c1,13,-8%,35µM*,7%,-3%,-13%
CCOC(=O)c1cnc(-n2nc(C)cc2C)[nH]c1=O,1,10%,11%,-3%,9%,?
O=C(NNS(=O)(=O)c1cccc(Cl)c1)c1cc(-c2ccc(F)cc2)nc2ccccc12,1,-17%,-15%,50µM*,?,?
Cc1nc2scc(C)n2c(=O)c1S(=O)(=O)Nc1cccc(C(F)(F)F)c1,.,-28%,.,4%,-10%,30%
CCc1nnc(NS(=O)(=O)c2ccc(NC(=S)NC(=O)/C=C/c3ccccc3)cc2)s1,?,-21%,?,-9%,71µM*,?
SMILES,PI5P4Ka inh,POLK inh,WRN helicase inh,Pol beta inh,Pol eta inh,Pol iota inh
C#CCOCCOCCOCCNc1nc(N2CCN(C(=O)CCCCCCCCCCNC(=O)Cn3cc(CCCCCN)nn3)CC2)nc(N2CCN(C(=O)CCCCCCCCCCNC(=O)Cn3cc(C[C@@H](C)O)nn3)CC2)n1,-65*,6%,25µM*,.,?,-18%
Cc1[nH]n(-c2ccc(F)cc2)c(=O)c1C=Nc1ccc(S(=O)(=O)N(C)C)cc1,0,-13%,-11%,7%,-1%,12%
CN(C)c1ccc(/C=C2\C(=N)N3N=C(CC(=O)N4CCCCC4)SC3=NC2=O)cc1,?,?,?,?,?,50µM*
CCN1/C(=C/C=C/c2sc3ccccc3[n+]2CC)Sc2ccccc21,-19,11µM*!,40µM*,.,40µM*,?
Cc1cccc(N2CCN(Cc3cc(=O)n4ccsc4n3)CC2)c1C,-12,-1%,16%,7%,-14%,13%
COc1ccccc1N1CCN(C(=O)CSc2n[nH]c(-c3ccccc3Cl)n2)CC1,.,-11%[60.1 µM],.,-20%,-9%,3%
COc1cc(C2C(C#N)=C(N)OC3=C2C(=O)CCC3)c([N+](=O)[O-])cc1OC (stereo unspecified),-13,89µM*,?,2%,20µM*,7.1µM*
Cc1ccc(/C=C/C(=O)NC2CCCCCCC2)o1,-55*,-15%,-35%,1%,-10%,?
O=C(OCC1OC(n2ncc(=O)[nH]c2=O)C(OC(=O)c2ccccc2)C1OC(=O)c1ccccc1)c1ccccc1 (stereo unspecified),-4,?,-9%,?,89µM*,?
CCc1nc2c(OCCn3cccc3)cccn2c1N(C)C(=O)C1CC1,-1,.,4%,.,.,.
O=C(O)c1cc2nccc(-c3ccco3)n2n1,?,?,-5%[11.6 µM],0%,18µM*,?
O=C(O)CN1C(=O)c2ccc(Oc3ccc4c(c3)C(=O)N(CC(=O)O)C4=O)cc2C1=O,-3,-37%,-2%[57.1 µM],25%,32µM*,-9%
O=C(CSc1nc2ccccc2s1)NC(=O)NCc1ccco1,.,-25%,-9%,22µM*,-7%,-13%
COC(=O)/C=C1\SC(=NC(=O)c2ccc(OC)cc2)NC1=O,-1,-2%,-23%,12%,-16%,1%
CC(=O)Nc1ccc(S(=O)(=O)NCC(=O)OCC(=O)N2CCCc3ccccc32)cc1,-7,1%,-17%[57.1 µM],-1%,-14%,22%
Cc1ccc(OCCCSc2nc(-c3ccc(C(C)(C)C)cc3)nc3cc(=O)[nH]n23)cc1C,.,-20%,.,?,45µM*,1%
CCOc1ccc2cc(C3CC(c4ccco4)=NN3S(C)(=O)=O)c(=O)[nH]c2c1 (stereo unspecified),?,-27%,-4%[11.6 µM],16%,?,35µM*
Cc1cc(C)c(OCC(=O)Nc2ccc(NC(=O)c3ccco3)cc2)c([N+](=O)[O-])c1,-18,-10%,-22%[57.1 µM],15%,-9%,-7%
COC1=C/C(=C/c2c(N)n3cc(C)sc3nc2=O)C=CC1=O,-81*,-9%,-12%,2%,-8%,27%
Cc1[nH]c2ccccc2c1/C=N/NC(=O)c1cccc(Br)c1,-3,-8%,-14%,?,?,42%
CCc1ccc(OCC(=O)NNC(=O)c2cc3ccccc3o2)cc1,-1,-23%,?,25µM*,9%,33%
CCOC(=O)c1cccc(NC(=O)CCS(=O)(=O)c2ccc3c(c2)CCN3C(=O)CC)c1,.,2%,.,23%,-8%,34%

# Bioassay records: PubChem, National Center for Advancing Translational Sciences (NCATS)
